From the supplement of paper PMC8387472

Columns and labels:
Assay in all cases: fraction of 1-bp insertions among edited reads; higher = more 1-bp insertion outcomes
Settings in all cases: mESC; 2uM; 72 h treatment, harvest day 5
Pemetrexed = compound: Nc1nc2[nH]cc(CCc3ccc(C(=O)N[C@@H](CCC(=O)O)C(=O)O)cc3)c2c(=O)[nH]1 [Pemetrexed]
[1] = compound: Nc1ncnc2c1c(-c1cnc3[nH]ccc3c1)nn2C1CCCC1
[2] = compound: O=C(c1cccc(Cl)c1F)N1CCN(Cc2cccc(Nc3nccs3)n2)CC1
Kenpaullone = compound: O=C1Cc2c([nH]c3ccc(Br)cc23)-c2ccccc2N1 [Kenpaullone]
Genistein = compound: O=c1c(-c2ccc(O)cc2)coc2cc(O)cc(O)c12 [Genistein]
[3] = compound: O=c1cc(N2CCOCC2)oc2c(-c3ccc4c(c3)OCCO4)csc12
Mercaptopurine (6-MP) = compound: S=c1[nH]cnc2nc[nH]c12 [Mercaptopurine (6-MP)]
[4] = compound: S=c1nc[nH]c2nc[nH]c12 [6-Mercaptopurine (6-MP) Monohydrate]

Target	fraction of 1-bp insertions among edited reads (Pemetrexed)	fraction of 1-bp insertions among edited reads [1]	fraction of 1-bp insertions among edited reads [2]	fraction of 1-bp insertions among edited reads (Kenpaullone)	fraction of 1-bp insertions among edited reads (Genistein)	fraction of 1-bp insertions among edited reads [3]	fraction of 1-bp insertions among edited reads (Mercaptopurine (6-MP))	fraction of 1-bp insertions among edited reads [4]
30.0 (DMSO control at this site: 1-bp insertion 0.074, MH deletion 0.67, edited 0.142) GAGCTGGCATGAGTATTTGTGCCACATGGCTCCCACATGGCTCCACATGCAAGTTTGAAAC	0.0714	0.113	0.0986	0.0891	0.0719	0.0702	0.0954	0.0905
3.0 (DMSO control at this site: 1-bp insertion 0.109, MH deletion 0.149, edited 0.09) TGCTAGCGCCCCCACAAAGCGGACCAGCCAGCACTATAGGGAATAAGGCCAACTTGCACCC	0.184	0.227	0.152	0.104	0.116	0.13	0.15	0.0992
28.0 (DMSO control at this site: 1-bp insertion 0.035, MH deletion 0.77, edited 0.142) TGGTTCTTCCTTTGTAGAGAGTGTTCATCTGGGAATCTGGGACTTGGATGAGACAATCATT	0.0369	0.0494	0.0462	0.0461	0.032	0.0316	0.0428	0.0506
32.0 (DMSO control at this site: 1-bp insertion 0.03, MH deletion 0.85, edited 0.898) AGAAGTCCAGGATCAGGGGGACTGGGGTCGGGAGGGTGGGGCAGGAAGGAAGCCAGAATCA	0.0205	0.0205	0.0247	0.0214	0.0197	0.0144	0.0169	0.0198
17.0 (DMSO control at this site: 1-bp insertion 0.112, MH deletion 0.348, edited 0.058) CCATAGCGCGATAAATATGACGGCTCATCCTGTATGACGGCTCATCCTGTATCAACTGTCC	0.0727	0.193	0.111	0.166	0.119	0.172	0.17	0.144
8.0 GCATGCGTGTTTTGGGACAATGTAGTATACATTTGGGAGGCTCTCAGCTTTTCCCAATAAA	0.255	0.646	–	0.441	–	–	–	0.442
18.0 (DMSO control at this site: 1-bp insertion 0.114, MH deletion 0.789, edited 0.094) GCGCAAGTGCATAAGTTTTTCTTAAGGCGTGCCTTTAAGGCGTGCCTTTGTCGGTCCTGGA	0.0804	0.12	0.114	0.134	0.0973	0.0588	0.137	0.13
35.0 (DMSO control at this site: 1-bp insertion 0.01, MH deletion 0.72, edited 0.098) CCACTTTTAGAGAGGGTGAAAATCATCAGTTATCATCAGGGCAACAAATTGCTTTCTCCTA	0.0156	0.0183	0.0381	0.0204	0.00956	0.0278	0.0333	0.0402
39.0 (DMSO control at this site: 1-bp insertion 0.328, MH deletion 0.371, edited 0.204) CTGCACAGTCACTTAGGATAGGAGAAGATGATGTATAGGGTTTAGTGGGAGATGTTGCAAG	0.395	–	0.45	0.572	0.372	0.355	0.407	0.417
42.0 (DMSO control at this site: 1-bp insertion 0.145, MH deletion 0.655, edited 0.132) GGGCTAAACCTATGAGCACAGTAGAACTAAGGGTGGGTGGTGTAGCTAAAGAACTTGACCA	0.118	0.246	0.201	0.21	0.144	0.141	0.181	0.198
23.0 AGAACAAAGCGCTCATATAACGATATGGGGGGTTATGGGGGGTTGAATTGCTTCAGCACGA	–	–	0.008	–	–	–	–	–
40.0 (DMSO control at this site: 1-bp insertion 0.072, MH deletion 0.192, edited 0.189) GCGAATCAACTGTTCAACAACAGCAGCAGCCACCTGGAGGACTACAGTGGCCTGTCCGTGT	0.0582	0.107	0.0793	0.0742	0.0673	0.0807	0.0821	0.084
15.0 GCGCCTCCAATGACCCAGTGGGATCCTACTCCATAATGGGATCCTGGGGATTCCTCGCTCC	–	–	–	–	0.0821	–	–	0.0929
21.0 CGATTGAGAGTCAAACGGGCCAGAAAACTCCGGGAACGGGCCAGAAAACTCCGGGGCATGG	0.0119	0.0122	–	0.0245	0.0192	0.0417	0.0152	0.0297
26.0 (DMSO control at this site: 1-bp insertion 0.518, MH deletion 0.262, edited 0.026) AGGGCGCGCCCCACGCACTCTGCGGCAAGTCCCTCTGCGGCAAGTCCTCGGCCCGGAAGAC	0.284	0.567	0.537	0.496	0.46	0.363	0.491	0.494
27.0 CCAGAATTAGAACATATCATCTGGACCCTTTTCCATCTGGACCCTTTTCCAGCACACCCTG	–	0.169	–	0.146	0.183	0.158	0.141	0.187
5.0 (DMSO control at this site: 1-bp insertion 0.214, MH deletion 0.567, edited 0.105) CGCTGACCCGAGACCTACGCGAACCGAAATCGGCGACCGGTGCGCAAGCAGGGCTGGCGTC	0.184	0.293	0.277	0.277	0.203	0.187	0.27	0.272
41.0 (DMSO control at this site: 1-bp insertion 0.022, MH deletion 0.754, edited 0.115) AAAGAGACAGCAGGTATGAATCCATCTTCCTGACCCTTGGGACCAGCCGGGGCAGTGAAGC	0.0232	0.0155	0.0392	0.0338	0.0158	0.0195	0.0292	0.0487
29.0 (DMSO control at this site: 1-bp insertion 0.084, MH deletion 0.745, edited 0.133) TTGATGAACTTCCTCTTCTTCTCATGTCTCCGGTCTCCGGTAGGCCACGTGCATGGCCACT	0.0781	0.112	0.119	0.11	0.072	0.0694	0.105	0.115

Target	fraction of 1-bp insertions among edited reads (Pemetrexed)	fraction of 1-bp insertions among edited reads [1]	fraction of 1-bp insertions among edited reads [2]	fraction of 1-bp insertions among edited reads (Kenpaullone)	fraction of 1-bp insertions among edited reads (Genistein)	fraction of 1-bp insertions among edited reads [3]	fraction of 1-bp insertions among edited reads (Mercaptopurine (6-MP))	fraction of 1-bp insertions among edited reads [4]
7.0 (DMSO control at this site: 1-bp insertion 0.128, MH deletion 0.374, edited 0.098) TACTCAACCGAGACCTACGCGAACCGAAATCGTATGCCGGTGCGCAAGCAGGGCTGGCGTC	0.0646	0.128	0.15	0.156	0.12	0.16	0.145	0.197
43.0 (DMSO control at this site: 1-bp insertion 0.134, MH deletion 0.714, edited 0.104) AGTTTAACTTACTCCGGCCAAAAAAGAACTGCACCTCTGGAGCGGGTTAGTGGTGGTGGTA	0.101	0.0907	0.0417	0.058	0.0866	0.0822	0.0946	0.122
1.0 (DMSO control at this site: 1-bp insertion 0.521, MH deletion 0.323, edited 0.141) GTGTCACAGTGCACGAGTGACGGGATAATGTGCTGACAGGTAATTGATAGGCTTCCAACTT	0.486	0.73	0.653	0.673	0.54	0.552	0.591	0.6
46.0 TTAAGAGCAATGTTCACGCAACTTGAAATTATATCTGTGGTCTTCAAATTGTCTTTTGTCA	0.309	0.0621	–	–	0.25	–	–	0.17
33.0 (DMSO control at this site: 1-bp insertion 0.008, MH deletion 0.771, edited 0.112) CATTAAGAGCAGCTGCCGGCCCCCAAGTGGACAGAGCTGGCCCTGCTGATTCAACAGTGCA	0.0161	0.0263	0.0349	0.0243	0.0314	0.0159	0.0358	0.0255
25.0 (DMSO control at this site: 1-bp insertion 0.017, MH deletion 0.774, edited 0.143) GGGCCTGAATGGTGTGGACATCTACTCGCTGGTGAGCTGGTGACTGAAAACATTCAGTGGC	0.0305	0.0264	0.0219	0.0271	0.0281	0.0315	0.0245	0.0323
19.0 (DMSO control at this site: 1-bp insertion 0.121, MH deletion 0.101, edited 0.057) TCTGCAGGGGTCGGAACCCGGGGGCTAGGGCTATCCCGGGGGCTAGGGCTATTAGCGAACC	0.0345	0.138	0.109	0.0939	0.0748	0.0634	0.0615	0.104
45.0 (DMSO control at this site: 1-bp insertion 0.017, MH deletion 0.666, edited 0.101) TTACACAGCATGAACTGCTAGGTGATGATGTCAGATTCGGTTTTACTAACTTCTCCAAAAA	0.0325	0.0301	0.0412	0.0351	0.0293	0.0264	0.0287	0.0267
22.0 (DMSO control at this site: 1-bp insertion 0.573, MH deletion 0.229, edited 0.045) CTGATGGTTGAAGGATTTAGCCGGGGTCCTAGACGCCGGGGTCCTAGACGAAAGGGCCACG	0.447	–	0.671	0.604	0.595	0.623	0.587	0.601
20.0 (DMSO control at this site: 1-bp insertion 0.349, MH deletion 0.138, edited 0.084) TACAGGTGTAGACTGGTTACGTGGCTGCGGAATTGACTGGTTACGTGGCTGCGGAATTTTG	0.22	0.456	0.453	0.429	0.278	0.203	0.376	0.22
31.0 (DMSO control at this site: 1-bp insertion 0.315, MH deletion 0.329, edited 0.026) ACCTCCACAGGCTGGGTGGCCCGGAGGCTGGGCGGCCCGGAGGCTGGGCTGGGCGAGTATC	0.0954	–	0.127	0.173	0.102	0.138	0.178	0.208
47.0 (DMSO control at this site: 1-bp insertion 0.095, MH deletion 0.585, edited 0.118) GAGTGGTCCCGAGCCAGGAACTGTGTGTGTTGCAGGGGGGCAGTAACTCCCCAACTCCCTC	0.0508	0.158	0.144	0.101	0.0861	0.108	0.101	0.142
44.0 (DMSO control at this site: 1-bp insertion 0.181, MH deletion 0.512, edited 0.123) ACACATACCTTCTTCGAGGCAGCCAGCATGATGAGACAGGTCTCCCACAAACACATCGTGT	0.127	0.293	0.235	0.235	0.173	0.169	0.24	0.188
16.0 (DMSO control at this site: 1-bp insertion 0.172, MH deletion 0.29, edited 0.05) CGGACTGCACACATGGGTAGGATCGTGCACGCGAGGTAGGATCGTGCACGCGAAGTTATTC	0.149	0.218	0.178	0.198	0.144	0.19	0.165	0.166
4.0 (DMSO control at this site: 1-bp insertion 0.146, MH deletion 0.523, edited 0.125) ACGCCTTAGTGCACGAGTGACGGGATAATGTGGTCTCAGGTAATTGATAGGCTTCCAACTT	0.121	0.237	0.18	0.171	0.126	0.137	0.161	0.153
0.0 (DMSO control at this site: 1-bp insertion 0.463, MH deletion 0.339, edited 0.14) AGGATTACCGAGACCTACGCGAACCGAAATCGCTGTCCGGTGCGCAAGCAGGGCTGGCGTC	0.375	0.623	0.624	0.604	0.453	0.395	0.543	0.518
34.0 (DMSO control at this site: 1-bp insertion 0.184, MH deletion 0.385, edited 0.103) ATTATAGGACCCTGAGGGAGCAGAGATGTGGGAATGGGGGCCGAGCCAATTGTGATGTAAG	0.121	0.233	0.211	0.154	0.11	0.176	0.213	0.2
38.0 (DMSO control at this site: 1-bp insertion 0.063, MH deletion 0.487, edited 0.17) GGGCTGGGTGCTAAAATGAGGAGCTCCAAGAAGACTGAGGTGAACCTGGAGGCCCCTGAGC	0.0448	0.104	0.0891	0.102	0.0646	0.0742	0.0697	0.0502
2.0 (DMSO control at this site: 1-bp insertion 0.364, MH deletion 0.356, edited 0.125) GGTGCCCCCGAGACCTACGCGAACCGAAATCGATGTCCGGTGCGCAAGCAGGGCTGGCGTC	0.327	0.539	0.498	0.478	0.309	0.331	0.452	0.434
